LGR2 antag – inhibitors of bursicon-induced LGR2 CRE-luciferase signal, primary screen, cell-based, HEK293, CRE-luciferase reporter, bursicon stimulation; AID 720647, 2013; inhibition, % at 9.99 µM; bursicon-stimulated, 4 h; Drosophila bursicon receptor LGR2 (rickets); actives 0.35% (n = 380,000);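 active means drop in luminescence signal, shown as inhibition above about 50% in the replicate tests, limit read from the data, passing the limit was not always enough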;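 further: agonist challenge used bursicon conditioned medium at about half maximal strength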
TWEAK-Fn14 inh – inhibitors of TWEAK-Fn14 signaling, primary screen, luciferase reporter cells, uHTS | TWEAK-stimulated Fn14 reporter cells, luciferase luminescence, 8 h | inhibition, % at 10 µM | actives 2% (n = 360,000); in the data active means inhibition above about 50%
EBV LMP1 NFkB – EBV LMP1-driven NF-kappaB luciferase reporter inhibitors, primary screen, cell-based, luminescence, single point; actives 0.69% (n = 350,000); inhibition, % at 12.5 µM; AID 504558, 2011; LMP1-induced NF-kappaB luciferase reporter cells; in the data active means inhibition above about 41%;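 further: 0% = neutral control wells and 100% = reference inhibitor control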
TROY NFkB inh – inhibitors of TROY-driven NF-kB signaling, primary screen, Q293 LMP1-TROYcd cells, NF-kB luciferase, uHTS; actives 0.98% (n = 360,000); inhibition, % at 10 µM; Q293 LMP1-TROYcd NF-kB luciferase reporter, 4 h;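 active means compounds whose plate-normalised and pattern-corrected inhibition of the luciferase reporter signal at the single screening dose is 50% or more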
EWS-Fli block – EWS/Fli-driven NR0B1 reporter inhibitors, primary screen, A673 cells, NR0B1 luciferase, luminescence, MLPCN library. viability-normalised. inhibition, % at 12.6 µM. actives 0.67% (n = 350,000);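 active means mean inhibition of at least 50% after viability correction, with every replicate also passing that limit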;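 further: firefly luciferase signal divided by Alamar Blue viability fluorescence both relative to DMSO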
Active calls of the source: *. Compounds with a hit are over-represented: about 2.6% of the library has one in this group of screens.

Results for CCCS(=O)(=O)N1CCC(C(=O)NC2CCCC(C)C2C)CC1 (stereo not drawn) ?
TWEAK-Fn14 inh: 4.6; EBV LMP1 NFkB: 2.9; TROY NFkB inh: -11.2

Results for Cc1c(C(=O)NCc2ccc3c(c2)OCO3)oc2ccc(S(=O)(=O)N3CCCCC3)cc12 ?
TWEAK-Fn14 inh: 59.1*; EBV LMP1 NFkB: 11.4; TROY NFkB inh: 15.7

How did CCN(CC)CCNC(=O)c1ccc(NC(=O)c2cn(-c3ccccc3)nc2-c2cccs2)cc1 do in these assays?
TWEAK-Fn14 inh: -28.4; EBV LMP1 NFkB: -7.8; TROY NFkB inh: -39.0; EWS-Fli block: 57.6*

What do the screens show for `COc1ccc(-c2[nH]c(-c3ccc(C(=O)O)cc3)nc2-c2ccccc2)cc1`?
TWEAK-Fn14 inh: 3.6; EBV LMP1 NFkB: -1.6; TROY NFkB inh: -19.2

How did CCOC(=O)c1c2c(n(Cc3ccccc3)c1C)C(=O)C(=O)c1ccccc1-2 do in these assays?
LGR2 antag: 103.9*; TWEAK-Fn14 inh: 104.5*; EBV LMP1 NFkB: 14.2; TROY NFkB inh: 64.9*; EWS-Fli block: 68.9*

How did CC1CCC(C(C)C)C(OC(=O)Cn2c(-c3ccccc3)[n+](C)c3ccccc32)C1 (stereo not drawn) do in these assays?
LGR2 antag: 58.9*; TWEAK-Fn14 inh: 63.7*; EBV LMP1 NFkB: -20.7; TROY NFkB inh: 56.7*; EWS-Fli block: 13.8

What do the screens show for `CCOC(=O)c1sc(NC(=O)Nc2ccccc2F)nc1C`?
LGR2 antag: inconclusive; TWEAK-Fn14 inh: 94.1*; EBV LMP1 NFkB: 17.8; TROY NFkB inh: 82.1*

What do the screens show for `N#C[C@@H]1[C@H](c2ccc(C#CC3(O)CCCC3)cc2)[C@H](CO)N1C(=O)C1CCC1`?
LGR2 antag: 10.9; EWS-Fli block: 2.3

How did O=S(=O)(N[C@@H]1CC[C@H](CCn2cc(-c3ccc(F)cc3)nn2)O[C@H]1CO)c1ccccc1F do in these assays?
LGR2 antag: -9.0; EWS-Fli block: 6.1

How did CC(C)c1cc(C(=O)N2CCN(C(c3ccccc3)c3ccccc3)CC2)no1 do in these assays?
LGR2 antag: -15.3; TWEAK-Fn14 inh: 41.2; EBV LMP1 NFkB: -5.1; TROY NFkB inh: 60.3*

How did O=C(c1ccco1)N1CCN(S(=O)(=O)c2ccc(Cl)cc2)CC1 do in these assays?
LGR2 antag: 15.9; TWEAK-Fn14 inh: -8.7; EBV LMP1 NFkB: -14.5; TROY NFkB inh: 6.4; EWS-Fli block: 10.2

Results for C[C@@H]1CN([C@@H](C)CO)C(=O)c2cc(NC(=O)Cn3cnnn3)ccc2O[C@H]1CN(C)C(=O)Nc1ccc(C(F)(F)F)cc1 ?
LGR2 antag: -11.0; EWS-Fli block: -1.9

How did CCOc1cc(/C=C2\C(=O)ON=C2C)ccc1OCc1ccccc1 do in these assays?
LGR2 antag: -7.4; TWEAK-Fn14 inh: 60.6*; EBV LMP1 NFkB: 5.7; TROY NFkB inh: -16.7

What do the screens show for `Cc1nn(-c2ccccc2)c(Cl)c1/C=N/NC(=O)c1cccc(S(=O)(=O)N2CCCC2)c1`?
LGR2 antag: -4.9; TWEAK-Fn14 inh: 62.2*; EBV LMP1 NFkB: -0.4; TROY NFkB inh: 6.7; EWS-Fli block: 3.1

What do the screens show for `Cc1ccc(S(=O)(=O)Nc2ccc3c(c2)CC(=O)N([C@H](C)CO)C[C@@H](C)[C@H](CN(C)C(=O)Nc2c(C)noc2C)O3)cc1`?
LGR2 antag: 2.3; EWS-Fli block: -10.9

What do the screens show for `O=C(Nc1ccccc1C(=O)O)c1cc(S(=O)(=O)N2CCCCC2)c(Cl)cc1Cl`?
LGR2 antag: 7.2; TWEAK-Fn14 inh: 56.2*; EBV LMP1 NFkB: 33.4; TROY NFkB inh: 26.5; EWS-Fli block: 7.4

What do the screens show for `O=C(CN1C(=O)c2ccccc2S1(=O)=O)c1ccc(F)c(F)c1`?
LGR2 antag: 64.6*; TWEAK-Fn14 inh: 90.9*; EBV LMP1 NFkB: 46.3*; TROY NFkB inh: 72.3*; EWS-Fli block: 35.1

How did Cc1ccc(NC(=S)NCc2cccs2)cc1 do in these assays?
TWEAK-Fn14 inh: -3.2; EBV LMP1 NFkB: 86.6*; TROY NFkB inh: -37.2

How did CC1=C(C(=O)Nc2ccccc2)C(c2ccncc2)C(C#N)=C(SCC(=O)NC2CC2)N1 (stereo not drawn) do in these assays?
TWEAK-Fn14 inh: 94.4*; EBV LMP1 NFkB: -10.8

What do the screens show for `Cc1ccccc1N=C1NN=C(c2ccccc2F)CS1`?
TWEAK-Fn14 inh: 68.4*; EBV LMP1 NFkB: 19.2; TROY NFkB inh: 57.0*; EWS-Fli block: -36.2

Results for O=C(C1CCCC1)N1CC(=O)N2[C@H](CO)[C@H](c3ccc(-c4ccccc4F)cc3)[C@@H]2C1 ?
LGR2 antag: -12.8; EWS-Fli block: -4.9

What do the screens show for `C[C@H](CO)N1C[C@H](C)[C@H](CN(C)C(=O)CN(C)C)Oc2ncc(-c3ccc(C(=O)N(C)C)cc3)cc2C1=O`?
LGR2 antag: 9.3; EWS-Fli block: 12.3

What do the screens show for `CCN1[C@@H]2c3ccc(C4=CCCCC4)c(=O)n3C[C@@H]2[C@@H](CO)[C@@H]1C(=O)NCc1ccccn1`?
LGR2 antag: 13.4; EWS-Fli block: 10.2

What do the screens show for `CCCNC(=O)N1CC2(C1)CN(C(=O)COC)[C@@H](CO)c1c2c2ccc(OC)cc2n1C`?
LGR2 antag: 17.3; EWS-Fli block: -12.2

Results for CCN1C(=O)S/C(=C/c2ccsc2)C1=O ?
TWEAK-Fn14 inh: -26.6; EBV LMP1 NFkB: -2.5; TROY NFkB inh: -43.1

What do the screens show for `O=C(C[C@@H]1CC[C@@H]2[C@H](COC[C@@H](O)CN2C(=O)c2ccccc2)O1)NCCCN1CCOCC1`?
LGR2 antag: -7.7; EWS-Fli block: -3.1

How did CN(C)CCC(=O)N1C/C(=C/c2ccccc2)C(=O)/C(=C\c2ccccc2)C1 do in these assays?
LGR2 antag: 102.4*; TWEAK-Fn14 inh: 103.4*; EBV LMP1 NFkB: 86.9*; TROY NFkB inh: 58.6*; EWS-Fli block: 79.8*

What do the screens show for `CCOc1ccc(/C=C/[N+](=O)[O-])c2ccccc12`?
TWEAK-Fn14 inh: -12.3; EBV LMP1 NFkB: 74.7*; TROY NFkB inh: -18.7

How did Cn1ncc2c(O/N=C(\N)c3ccc(C(C)(C)C)cc3)ncnc21 do in these assays?
TWEAK-Fn14 inh: 99.6*; EBV LMP1 NFkB: -58.8; TROY NFkB inh: 31.8

What do the screens show for `CO[C@@H](CN(C)Cc1ccc2c(c1)OCO2)[C@H](C)CN(C(=O)Nc1ccc(F)cc1)[C@@H](C)CO`?
LGR2 antag: 6.1; EWS-Fli block: -7.7

Results for CN(C)CC(=O)Nc1ccc2c(c1)[C@H]1C[C@H](CC(=O)NCc3ccccn3)O[C@H](CO)[C@H]1O2 ?
LGR2 antag: 3.8; EWS-Fli block: -9.4

How did Cc1ccc(S(=O)(=O)N2C[C@@H](O)COC[C@@H]3O[C@H](CC(=O)N[C@@H]4CCN(Cc5ccccc5)C4)CC[C@H]32)cc1 do in these assays?
LGR2 antag: 11.7; EWS-Fli block: 0.5

Screening results from PubChem.
